Values joined by “and” are separate entries in the source; they are usually repeats but may differ in a detail not shown here. Equal entries are not always repeated. Hit rate of the full screen: of about 5,500 compounds, about 2,000 (36%) were called active. Not shown: some 18% with an inconclusive outcome. Cut-off read from the data, not from the text of the source: active = normalized growth mostly below about 0.91 (no sharp cut-off); inconclusive = no clear call, values can overlap the other calls; inactive = mostly above about 0.92. This is one part of the list.
Test: chemical genetic growth profiling, strain panel (AID 1159580);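 note: tested at 20 µM; growth read once vehicle control cultures reached saturation at 30 °C; 1 = growth at the plate median or of vehicle wells; lower values mean less growth of the strain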
Settings: S. cerevisiae deletion strains, growth OD

Measured: normalized growth

C=CC1=C(C)/C(=C/c2[nH]c(Cc3[nH]c(/C=C4\NC(=O)C(C)=C4C=C)c(C)c3CCC(=O)O)c(CCC(=O)O)c2C)NC1=O
active: locus YKL009W, strain mrt4, active compounds read low 1.16 [resistant]
inactive: locus YAL013W, strain DEP1, active compounds read low 1.02 | locus YAL021C, strain ccr4, active compounds read low 0.949 | locus YAL026C, strain drs2, active compounds read low 0.982 | locus YAL030W, strain snc1, active compounds read low 0.996 | locus YBL061C, strain skt5, active compounds read low 0.993 | locus YBR009C, strain hhf1, active compounds read low 1.03 | locus YBR021W, strain FUR4, active compounds read low 1.02 | locus YBR023C, strain chs3, active compounds read low 0.993 | locus YBR171W, strain sec66, active compounds read low 0.982 | locus YBR229C, strain ROT2, active compounds read low 1.01 | locus YBR231C, strain swc5, active compounds read low 1 | locus YBR279W, strain paf1, active compounds read low 0.995 | locus YCL011C, strain gbp2, active compounds read low 0.984 | locus YCL016C, strain dcc1, active compounds read low 0.994 | locus YCL029C, strain bik1, active compounds read low 1.02 | locus YCL061C, strain MRC1, active compounds read low 0.978 | locus YCL069W, strain vba3, active compounds read low 0.986 | locus YCR088W, strain abp1, active compounds read low 0.98 | locus YDL005C, strain med2, active compounds read low 0.981 | locus YDL035C, strain GPR1, active compounds read low 1.02 | locus YDL040C, strain nat1, active compounds read low 0.979 | locus YDL074C, strain BRE1, active compounds read low 1.03 | locus YDL101C, strain DUN1, active compounds read low 1.01 | locus YDL134C, strain PPH21, active compounds read low 1.02 | locus YDL185W, strain tfp1, active compounds read low 1.01 | locus YDL192W, strain arf1, active compounds read low 1.02 | locus YDR001C, strain nth1, active compounds read low 0.979 | locus YDR069C, strain doa4, active compounds read low 0.998 | locus YDR101C, strain arx1, active compounds read low 1.03 | locus YDR137W, strain rgp1, active compounds read low 0.931 | locus YDR159W, strain sac3, active compounds read low 1.02 | locus YDR162C, strain NBP2, active compounds read low 1.04 | locus YDR195W, strain ref2 0.992 | locus YDR297W, strain sur2, active compounds read low 0.978 | locus YDR318W, strain mcm21, active compounds read low 1.02 | locus YDR334W, strain swr1, active compounds read low 0.955 | locus YDR335W, strain msn5, active compounds read low 0.974 | locus YDR388W, active compounds read low 1.02 | locus YDR392W, strain spt3, active compounds read low 0.916 | locus YDR502C, strain sam2, active compounds read low 1 | locus YEL003W, strain gim4, active compounds read low 0.981 | locus YEL037C, strain rad23, active compounds read low 0.984 | locus YEL061C, strain CIN8 (second series), active compounds read low 0.989 | locus YEL061C, strain CIN8, active compounds read low 1 | locus YER015W, strain faa2, active compounds read low 0.99 | locus YER016W, strain bim1, active compounds read low 0.992 | locus YER110C, active compounds read low 1.01 | locus YER111C, strain swi4, active compounds read low 1 | locus YER155C, strain BEM2 (second series), active compounds read low 1.02 | locus YER155C, strain BEM2, active compounds read low 1.01 | locus YER167W, strain BCK2, active compounds read low 1.01 | locus YFR010W, strain ubp6, active compounds read low 0.985 | locus YGL078C, strain dbp3, active compounds read low 1.04 | locus YGL086W, strain mad1, active compounds read low 1.03 | locus YGL167C, strain pmr1, active compounds read low 0.995 | locus YGL173C, strain kem1, active compounds read low 0.975 | locus YGL227W, strain vid30, active compounds read low 0.994 | locus YGL240W, strain doc1, active compounds read low 1.02 | locus YGL248W, strain PDE1, active compounds read low 1.02 | locus YGL253W, strain hxk2, active compounds read low 1.01 | locus YGR078C, strain PAC10, active compounds read low 1 | locus YGR135W, strain pre9, active compounds read low 0.993 | locus YGR252W, strain gcn5, active compounds read low 0.99 | locus YHR013C, strain ard1, active compounds read low 0.97 | locus YHR027C, strain rpn1, active compounds read low 0.987 | locus YHR030C, strain SLT2, active compounds read low 1.01 and 1.03 | locus YHR079C, strain IRE1 (second series), active compounds read low 1.01 | locus YHR079C, strain IRE1, active compounds read low 1.04 | locus YHR094C, strain hxt1, active compounds read low 1.01 | locus YHR129C, strain ARP1, active compounds read low 1 | locus YHR142W, strain chs7, active compounds read low 0.932 | locus YHR200W, strain rpn10, active compounds read low 1.02 | locus YIL066C, strain RNR3, active compounds read low 1.02 | locus YIL073C, strain SPO22, active compounds read low 1.15 | locus YIL125W, strain kgd1, active compounds read low 1.05 | locus YIR030C, strain dcg1, active compounds read low 1.02 | locus YJL092W, strain hpr5, active compounds read low 0.961 | locus YJL095W, strain BCK1 (second series), active compounds read low 0.994 | locus YJL095W, strain BCK1, active compounds read low 1.02 and 0.973 | locus YJL115W, strain asf1, active compounds read low 0.978 | locus YJL129C, strain trk1, active compounds read low 0.97 | locus YJL134W, strain LCB3, active compounds read low 1.01 | locus YJL154C, strain vps35, active compounds read low 0.982 | locus YJL164C, strain tpk1, active compounds read low 0.973 | locus YJL166W, strain qcr8, active compounds read low 0.997 | locus YJL168C, strain set2, active compounds read low 1.01 | locus YJL187C, strain SWE1 (second series), active compounds read low 0.998 | locus YJL187C, strain SWE1, active compounds read low 0.983 | locus YJR043C, strain POL32, active compounds read low 1.02 | locus YJR066W, strain TOR1, active compounds read low 1 | locus YJR075W, strain HOC1, active compounds read low 1.01 | locus YKL068W, active compounds read low 1.03 | locus YKL085W, strain MDH1 (second series), active compounds read low 1.04 | locus YKL085W, strain MDH1, active compounds read low 1.04 | locus YKL160W, strain elf1, active compounds read low 0.972 | locus YKR001C, strain vps1, active compounds read low 1.05 | locus YKR026C, strain gcn3, active compounds read low 0.986 | locus YKR091W, strain srl3, active compounds read low 0.982 | locus YLL001W, strain dnm1, active compounds read low 0.988 | locus YLL026W, active compounds read low 0.99 | locus YLL041C, strain sdh2, active compounds read low 0.979 | locus YLR027C, strain aat2, active compounds read low 0.979 | locus YLR039C, strain RIC1, active compounds read low 1 | locus YLR058C, strain SHM2, active compounds read low 1 | locus YLR102C, strain apc9, active compounds read low 1.02 | locus YLR113W, strain HOG1, active compounds read low 0.964 | locus YLR221C, strain rsa3, active compounds read low 0.966 | locus YLR258W, strain gsy2, active compounds read low 1 | locus YLR262C, strain YPT6 (second series), active compounds read low 0.963 | locus YLR262C, strain YPT6, active compounds read low 1.08 | locus YLR268W, strain sec22, active compounds read low 1.03 | locus YLR320W, strain mms22, active compounds read low 1.02 | locus YLR330W, strain CHS5, active compounds read low 1.01 | locus YLR342W, strain FKS1 (second series), active compounds read low 1.01 | locus YLR342W, strain FKS1, active compounds read low 0.992 | locus YLR357W, strain rsc2, active compounds read low 1.01 | locus YLR370C, strain arc18, active compounds read low 0.976 | locus YLR371W, strain rom2, active compounds read low 1.03 | locus YLR384C, strain iki3, active compounds read low 0.987 | locus YLR418C, strain cdc73, active compounds read low 1.03 | locus YML016C, strain PPZ1, active compounds read low 1 | locus YML032C, strain rad52, active compounds read low 1.03 | locus YML120C, strain ndi1, active compounds read low 0.961 | locus YML124C, strain tub3, active compounds read low 1.02 | locus YMR058W, strain fet3, active compounds read low 0.971 | locus YMR078C, strain ctf18, active compounds read low 1.04 | locus YMR125W, strain sto1, active compounds read low 1.02 | locus YMR129W, active compounds read low 0.988 | locus YMR205C, strain PFK2, active compounds read low 1.02 | locus YMR223W, strain ubp8, active compounds read low 1 | locus YMR231W, strain pep5, active compounds read low 0.99 | locus YMR263W, strain SAP30, active compounds read low 1 | locus YMR307W, strain GAS1, active compounds read low 0.968 | locus YNL067W, strain RPL9B, active compounds read low 0.999 | locus YNL071W, strain lat1, active compounds read low 0.988 | locus YNL183C, strain NPR1, active compounds read low 0.919 | locus YNL209W, strain ssb2, active compounds read low 0.987 | locus YNL233W, strain BNI4, active compounds read low 1.01 | locus YNL248C, strain rpa49, active compounds read low 0.938 | locus YNL250W, strain rad50, active compounds read low 1.01 | locus YNL271C, strain bni1, active compounds read low 1.03 | locus YNL298W, strain CLA4, active compounds read low 1.02 | locus YNL307C, strain MCK1, active compounds read low 1.01 | locus YNL322C, strain KRE1 (second series), active compounds read low 0.982 | locus YNL322C, strain KRE1, active compounds read low 1.01 | locus YNR049C, strain mso1, active compounds read low 0.981 | locus YNR052C, strain pop2, active compounds read low 1.01 | locus YOL012C, strain htz1 0.856 | locus YOL147C, strain pex11, active compounds read low 1.02 | locus YOR001W, strain rrp6, active compounds read low 0.951 | locus YOR061W, strain CKA2, active compounds read low 1.03 | locus YOR069W, strain VPS5, active compounds read low 1.01 | locus YOR070C, strain gyp1, active compounds read low 0.996 | locus YOR080W, strain dia2, active compounds read low 0.986 | locus YOR083W, strain WHI5, active compounds read low 0.94 | locus YOR106W, strain vam3, active compounds read low 0.951 | locus YOR136W, strain idh2, active compounds read low 1.02 | locus YOR144C, strain elg1, active compounds read low 1.01 | locus YOR184W, strain ser1, active compounds read low 1.07 | locus YOR231W, strain MKK1, active compounds read low 1.03 | locus YOR265W, strain rbl2, active compounds read low 0.985 | locus YOR270C, strain vph1, active compounds read low 0.971 | locus YOR290C, strain snf2, active compounds read low 1.01 | locus YOR316C, strain cot1, active compounds read low 1.02 | locus YPL051W, strain arl3, active compounds read low 0.969 | locus YPL055C, strain LGE1, active compounds read low 0.995 | locus YPL078C, strain atp4, active compounds read low 0.939 | locus YPL106C, strain sse1, active compounds read low 0.949 | locus YPL240C, strain hsp82, active compounds read low 0.982 | locus YPL241C, strain CIN2, active compounds read low 1.01 | locus YPL256C, strain CLN2, active compounds read low 1.06 | locus YPR119W, strain clb2, active compounds read low 1.01 | locus YPR163C, strain tif3, active compounds read low 1.02 | locus YPR167C, strain met16, active compounds read low 1.02 | strain wtn01, active compounds read low 1.04
